Values joined by “and” are separate entries in the source; they are usually repeats but may differ in a detail not shown here. Identical values can stand only once. Out of some 5,500 compounds screened, about 2,000 (36%) were called active. Inconclusive results (about 18%) are left out. Rule as the data show it: active = normalized growth mostly below about 0.91 (no sharp cut-off); inconclusive = no clear call, values can overlap the other calls; inactive = mostly above about 0.92. The list shows a part of the results.
Experiment: chemical genetic growth profiling, strain panel (AID 1159580);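 also: tested at 20 µM; growth read once vehicle control cultures reached saturation at 30 °C; 1 = growth at the plate median or of vehicle wells; lower values mean less growth of the strain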
Conditions: S. cerevisiae deletion strains, growth OD

Measured: normalized growth

CCC(C)C(=O)O[C@H]1[C@H](O)C2C(CN3CC(C)CCC3[C@@]2(C)O)C2C[C@]34O[C@]5(O)C(OC(=O)C(C)(O)CC)CC[C@@]3(C)C5C(OC(C)=O)[C@@H](OC(C)=O)C4[C@@]21O (stereo partly specified)
inactive: locus YAL013W, strain DEP1, active compounds read low 1.01 | locus YAL021C, strain ccr4, active compounds read low 1.01 | locus YAL026C, strain drs2, active compounds read low 1.02 | locus YAL030W, strain snc1, active compounds read low 1.01 | locus YBL061C, strain skt5, active compounds read low 1.01 | locus YBR009C, strain hhf1, active compounds read low 1.02 | locus YBR021W, strain FUR4, active compounds read low 1.01 | locus YBR023C, strain chs3, active compounds read low 1.03 | locus YBR171W, strain sec66, active compounds read low 1.03 | locus YBR229C, strain ROT2, active compounds read low 0.999 | locus YBR231C, strain swc5, active compounds read low 1.01 | locus YBR279W, strain paf1, active compounds read low 1.02 | locus YCL011C, strain gbp2, active compounds read low 1.02 | locus YCL016C, strain dcc1, active compounds read low 1.03 | locus YCL029C, strain bik1, active compounds read low 0.988 | locus YCL069W, strain vba3, active compounds read low 1.02 | locus YCR088W, strain abp1, active compounds read low 1.02 | locus YDL005C, strain med2, active compounds read low 1.03 | locus YDL035C, strain GPR1, active compounds read low 1.02 | locus YDL040C, strain nat1, active compounds read low 1.02 | locus YDL074C, strain BRE1, active compounds read low 1.02 | locus YDL101C, strain DUN1, active compounds read low 1.02 | locus YDL134C, strain PPH21, active compounds read low 1.01 | locus YDL185W, strain tfp1, active compounds read low 0.995 | locus YDL192W, strain arf1, active compounds read low 0.99 | locus YDR001C, strain nth1, active compounds read low 1.01 | locus YDR069C, strain doa4, active compounds read low 1.02 | locus YDR101C, strain arx1, active compounds read low 0.991 | locus YDR137W, strain rgp1, active compounds read low 1.04 | locus YDR150W, strain NUM1, active compounds read low 1.02 | locus YDR159W, strain sac3, active compounds read low 1.04 | locus YDR162C, strain NBP2, active compounds read low 1.02 | locus YDR195W, strain ref2 1.01 | locus YDR297W, strain sur2, active compounds read low 1.01 | locus YDR318W, strain mcm21, active compounds read low 0.984 | locus YDR334W, strain swr1, active compounds read low 1.02 | locus YDR335W, strain msn5, active compounds read low 1.05 | locus YDR388W, active compounds read low 0.989 | locus YDR392W, strain spt3, active compounds read low 1.04 | locus YDR502C, strain sam2, active compounds read low 0.989 | locus YEL003W, strain gim4, active compounds read low 1.02 | locus YEL037C, strain rad23, active compounds read low 1.03 | locus YEL061C, strain CIN8 (second series), active compounds read low 1.02 | locus YEL061C, strain CIN8, active compounds read low 1.01 | locus YER015W, strain faa2, active compounds read low 1.02 | locus YER016W, strain bim1, active compounds read low 1.03 | locus YER110C, active compounds read low 0.982 | locus YER111C, strain swi4, active compounds read low 1.02 | locus YER155C, strain BEM2 (second series), active compounds read low 1.03 | locus YER155C, strain BEM2, active compounds read low 1 | locus YER167W, strain BCK2, active compounds read low 1.02 | locus YFR010W, strain ubp6, active compounds read low 1.01 | locus YGL078C, strain dbp3, active compounds read low 0.986 | locus YGL086W, strain mad1, active compounds read low 1 | locus YGL167C, strain pmr1, active compounds read low 1.01 | locus YGL173C, strain kem1, active compounds read low 1.03 | locus YGL227W, strain vid30, active compounds read low 1.03 | locus YGL240W, strain doc1, active compounds read low 1.01 | locus YGL248W, strain PDE1, active compounds read low 1.01 | locus YGL253W, strain hxk2, active compounds read low 1.04 | locus YGR078C, strain PAC10, active compounds read low 1.02 | locus YGR135W, strain pre9, active compounds read low 0.983 | locus YGR229C, strain SMI1, active compounds read low 1 | locus YGR252W, strain gcn5, active compounds read low 0.965 | locus YHR013C, strain ard1, active compounds read low 1.05 | locus YHR027C, strain rpn1, active compounds read low 1.03 | locus YHR030C, strain SLT2, active compounds read low 1.01 and 1.05 | locus YHR079C, strain IRE1 (second series), active compounds read low 0.993 | locus YHR079C, strain IRE1, active compounds read low 1.01 | locus YHR094C, strain hxt1, active compounds read low 0.99 | locus YHR129C, strain ARP1, active compounds read low 1.01 | locus YHR142W, strain chs7, active compounds read low 1.04 | locus YHR200W, strain rpn10, active compounds read low 1 | locus YIL066C, strain RNR3, active compounds read low 1.01 | locus YIL073C, strain SPO22, active compounds read low 1.02 | locus YIL125W, strain kgd1, active compounds read low 0.995 | locus YIR030C, strain dcg1, active compounds read low 0.993 | locus YJL092W, strain hpr5, active compounds read low 1.02 | locus YJL095W, strain BCK1 (second series), active compounds read low 1.03 | locus YJL095W, strain BCK1, active compounds read low 1.01 and 0.996 | locus YJL115W, strain asf1, active compounds read low 1.03 | locus YJL129C, strain trk1, active compounds read low 1.04 | locus YJL134W, strain LCB3, active compounds read low 1.01 | locus YJL154C, strain vps35, active compounds read low 1.02 | locus YJL164C, strain tpk1, active compounds read low 1.01 | locus YJL166W, strain qcr8, active compounds read low 1.01 | locus YJL168C, strain set2, active compounds read low 0.996 | locus YJL187C, strain SWE1 (second series), active compounds read low 1.01 | locus YJR043C, strain POL32, active compounds read low 0.995 | locus YJR066W, strain TOR1, active compounds read low 0.976 | locus YJR075W, strain HOC1, active compounds read low 1

Reference: PubChem BioAssay AID1159580 (chemical genetic matrix, 2015)
